Experimental findings from PubChem BioAssay (Tox21) are described below.

Molecules are shown by their SMILES. “And” between values parts separate entries of the source, which are not always exact repeats. Equal values may be shown once. Inconclusive results are not listed. Some compounds were tested as several samples or in several runs, with calls that do not always agree. The source made the active and inactive calls. Calls follow the shape of the full dose curve.
% is scaled to controls: 0 for no effect and ±100 for the full control effect; potency is read from the fitted curve at half-maximal effect.

The assay is described as follows: Nuclear factor erythroid 2-related factor 2/antioxidant responsive element (Nrf2/ARE) small molecule agonists: luciferase reporter gene qHTS assay in human keratinocytes (AID 1919969). Also: nearly all actives have a fitted effect of over 35% in size. The settings on record: KeratinoSens HaCaT ARE-luciferase, luminescence, 24 h; series mostly up to 92.4 µM; activity, positive = activation: at the top concentration. From the text:
National Center for Advancing Translational Sciences [NCATS]
Division of Preclinical Innovation [DPI]
U.S. Environmental Protection Agency [EPA]
National Institutes of Environmental Health Sciences [NIEHS]
National Toxicology Program [NTP]
U.S. Food and Drug Administration [FDA]
Oxidative stress has been implicated in the pathogenesis of a variety of diseases ranging from cancer to neurodegeneration. The antioxidant response element (ARE) signaling pathway plays an important role in the amelioration of oxidative stress. The KeratinoSens (Givaudan, Switzerland) is an in vitro test method which quantifies luciferase induction as a measure of activation of Keap1-Nrf2-antioxidationt/electrophile response element (ARE) dependant pathway in HaCaT human keratinocytes stably transfected with a selectable plasmid. The KeratinoSens assay is a cell-based assay with a reporter cell line to detect potential skin sensitizers by their ability to induce the Nrf2/ARE-response. The activation of the report gene under culture conditions can be detected by ONE-Glo Luciferase Assay System (Promega, Madison, WI). This cell line has been used to screen the Tox21 10K compound library to identify agonists that induce oxidative stress. The cytotoxicity of the Tox21 compound library against the KS-ARE cell line was tested in parallel by measuring the cell viability using CellTiter- Fluor assay system (Promega, Madison, WI) in the same wells.
HaCaT derived cell line KeratinoSens were dispensed at 1,500 cells/5uL/well in 1536-well white wall/solid bottom plates using a Multidrop Combi (ThermoFisher Scientific, Waltham, MA) dispenser. After the assay plates were incubated at 37 C/5% CO2 for 5 h, 23 nL of compounds dissolved in DMSO, positive controls or DMSO only was transferred to the assay plate by a pintool workstation (Kalypsys, San Diego, CA). The plates were incubated at 37 C/5% CO2 for 23 h, followed by addition of 1uL/well of CellTiter-Fluor reagent into the assay plates using a Flying Reagent Dispenser (Aurora Discovery, San Diego, CA) for cell viability readout that measures cytotoxicity. After 1 h incubation at 37 C/5% CO2 the fluorescence intensity was measured using a ViewLux (PerkinElmer, Shelton, CT) plate reader. Then 4uL/well of One-Glo were added using a Flying Reagent Dispenser. After the plates were incubated at room temperature for 30 min, the luminescence intensity in the assay plates was measured using ViewLux plate reader.
(Reporter assays use an easily measured gene product as a stand-in for the process of interest.)
Take `COC(=O)C(Br)CBr` (stereo not given): the “activity, positive = activation” value is -2.51% (inactive).
Turning to `NC(=O)CN1CCCC1=O`, the Potency result was “inactive”.
Regarding `Cc1ccc(C(=O)Cl)cc1`, the “activity, positive = activation” value was 4.57% (inactive).
Consider `CCOS(=O)(=O)OCC`, for which the Potency was 68.7 µM (active) and inactive.
Consider `COc1ccc(C=O)cc1`, for which the Potency result was “inactive”.
Turning to `ClC(Cl)=C(c1ccc(Cl)cc1)c1ccc(Cl)cc1`, the “activity, positive = activation” value is -39.3% (inactive).
As for `Nc1ccncc1`, the Potency result is “inactive”.
`ClCOCCl`: the “activity, positive = activation” value was -4.14% (inactive).
The same measure, in the same setting: for `CC(Oc1ccc(Cl)cc1Cl)C(=O)O` (stereo not given) the value was 5.06% (inactive); for `O=Cc1ccccc1`, 8.53% (inactive).
Consider `Oc1ccccc1-c1ccccc1`, for which the Potency was 62.6 µM (active) and inactive.
With `Cn1c(-c2ccccc2)cc(-c2ccccc2)[n+]1C`, the Potency entry was “inactive”.
On to `COP(=O)(CCC(=O)NCO)OC`, for which the “activity, positive = activation” value was -2.17% (inactive).
For `C1CC2OC2CC1C1CO1` (stereo not given), the Potency entry was “inactive”.
As for `CON(C)C(=O)Nc1ccc(Cl)cc1`, the “activity, positive = activation” value is 4.87% (inactive).
Take `C=CCc1ccccc1O`: the “activity, positive = activation” value was -10.6% (inactive).
Consider `CCCN(CCOc1c(Cl)cc(Cl)cc1Cl)C(=O)n1ccnc1`, for which the Potency entry is “inactive”.
Same read-out and setting: for `CN(C)C(=O)C(c1ccccc1)c1ccccc1` the value was “inactive”; for `C=C(C)[C@H]1Cc2c(ccc3c2O[C@@H]2COc4cc(OC)c(OC)cc4[C@@H]2C3=O)O1`, 13.9 µM (active) and 13.7 µM (active) and inactive.
For the compound `C=CC1CC=CCC1` (stereo not given), the “activity, positive = activation” value was -2.82% (inactive).
For `C=C(C#N)CCC#N`, the “activity, positive = activation” value was 19.8% (inactive).
In the case of `Nc1ccc(-c2ccc(N)c(N)c2)cc1N`, the Potency result is “inactive and 68.6 µM (active)”.
Take `CCN(CC)Cc1nccn1-c1ccc([N+](=O)[O-])cc1C(=O)c1ccccc1Cl`: the “activity, positive = activation” value is 8.17% [at 42.5 µM] (inactive).
`[P]#[In]`: the “activity, positive = activation” value is 0.941% (inactive).
For the compound `N#CCCC#N`, the “activity, positive = activation” value is 11% (inactive).
Consider `OC(c1ccc(Cl)cc1)(c1cncnc1)c1ccccc1Cl` (stereo not given), for which the Potency was 24.8 µM (active) and inactive.
As for `CCCCCON=O`, the “activity, positive = activation” value was -6.19% (inactive).
On to `C(=NC1CCCCC1)=NC1CCCCC1`, for which the Potency was 30.6 µM (active).
With `COc1cc2c(cc1OC)[C@@]13CCN4CC5=CCO[C@H]6CC(=O)N2[C@H]1[C@H]6[C@H]5C[C@H]43`, the “activity, positive = activation” value is 1.65% (inactive).
Consider `O=C(O)C1C(C(=O)O)C2(Cl)C(Cl)=C(Cl)C1(Cl)C2(Cl)Cl` (stereo not given), for which the Potency entry was “inactive”.
Turning to `CCN(CC)C(=O)/C(Cl)=C(\C)OP(=O)(OC)OC`, the “activity, positive = activation” value is -0.207% (inactive).
For `CCC(=O)O[C@H]1CC[C@H]2[C@@H]3CCC4=CC(=O)CC[C@]4(C)[C@H]3CC[C@]12C`, the Potency entry is “inactive”.
Same read-out and setting: for `Cc1cc(O)ccc1Cl` the value was “inactive”; for `O=P(OCCCl)(OCCCl)OCCCl`, “inactive”.
Take `[O]=[Cr][O][Cr]=[O]`: the “activity, positive = activation” value is -8.6% (inactive).
For the compound `CC(C)(C)C(=O)C(Cl)Cl`, the “activity, positive = activation” value is 0.484% (inactive).
Take `Cc1[nH]c(=O)n(C(C)(C)C)c(=O)c1Cl`: the Potency entry is “inactive”.
On to `O=[N+]([O-])O[C@H]1CO[C@H]2[C@@H]1OC[C@H]2O[N+](=O)[O-]`, for which the “activity, positive = activation” value is -4.82% [at 42.5 µM] (inactive).
`CSc1nc(NC(C)C)nc(NC(C)C)n1`: the Potency entry is “inactive”.
Still for that read-out and setting: next, `O=C/C=C/c1ccccc1`: “inactive”.
